# Source: publication PMC5540273 (PLoS ONE, 2017)
# Read-outs that look alike come from different tables or passages of the source.
# How the values were obtained:
# [1] = tested on: JAK1(JH2domain-pseudokinase); conditions: concentration: 1 μM,replicates: in singlicate; n = 1
# [2] = tested on: JAK2(JH1domain-catalytic); conditions: concentration: 1 μM,replicates: in singlicate; n = 1
# [3] = tested on: JAK3(JH1domain-catalytic); conditions: concentration: 1 μM,replicates: in singlicate; n = 1
# JNK1 = tested on: T1, JNK1; conditions: concentration: 1 μM,replicates: in singlicate; n = 1
# T1 construct: gene MAPK8
# JNK2 = tested on: T2, JNK2; conditions: concentration: 1 μM,replicates: in singlicate; n = 1
# T2 construct: gene MAPK9
# JNK3 = tested on: T3, JNK3; conditions: concentration: 1 μM,replicates: in singlicate; n = 1
# T3 construct: gene MAPK10
# KIT-autoinhibited = conditions: concentration: 1 μM,replicates: in singlicate; n = 1
# KIT = conditions: concentration: 1 μM,replicates: in singlicate; n = 1
# LATS1 = conditions: concentration: 1 μM,replicates: in singlicate; n = 1
# LATS2 = conditions: concentration: 1 μM,replicates: in singlicate; n = 1
# LCK = conditions: concentration: 1 μM,replicates: in singlicate; n = 1
# LIMK1 = conditions: concentration: 1 μM,replicates: in singlicate; n = 1
# LIMK2 = conditions: concentration: 1 μM,replicates: in singlicate; n = 1
# LKB1 = tested on: T4, LKB1; conditions: concentration: 1 μM,replicates: in singlicate; n = 1
# T4 construct: gene STK11
# LOK = tested on: T5, LOK; conditions: concentration: 1 μM,replicates: in singlicate; n = 1
# T5 construct: gene STK10
# LRRK2 = conditions: concentration: 1 μM,replicates: in singlicate; n = 1
# LTK = conditions: n = 1
# LYN = conditions: concentration: 1 μM,replicates: in singlicate; n = 1
# LZK = tested on: T6, LZK; conditions: concentration: 1 μM,replicates: in singlicate; n = 1
# T6 construct: gene MAP3K13
# MAK = conditions: concentration: 1 μM,replicates: in singlicate; n = 1
# [4] = concentration: 1 μM,replicates: in singlicate
# 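Note: KINOMEscan kinase panel screen.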
compound,measurement,setting,value
COc1ccc(Nc2nccc(N3CCC(NC(=O)c4cccc(C#N)c4)C3)n2)cc1 (centres unmarked) [GSK1379730],%Inh,[1],0%
same,%Inh,[2],12%
same,%Inh,[3],0%
same,%Inh,JNK1,15%
same,%Inh,JNK2,16%
same,%Inh,JNK3,10%
same,%Inh,KIT-autoinhibited,0%
same,%Inh,KIT,0%
same,%Inh,LATS1,0%
same,%Inh,LATS2,0%
same,%Inh,LCK,23%
same,%Inh,LIMK1,0%
same,%Inh,LIMK2,0%
same,%Inh,LKB1,2%
same,%Inh,LOK,0%
same,%Inh,LRRK2,31%
same,%Inh,LTK; [4],0%
same,%Inh,LYN,0%
same,%Inh,LZK,0%
same,%Inh,MAK,26%
COC(=O)Nc1nc2cc(Oc3ccc(NC(=O)Nc4cc(C(F)(F)F)ccc4Cl)cc3)ccc2[nH]1.Cl [GW697465],%Inh,[1],0%
same,%Inh,[2],25%
same,%Inh,[3],0%
same,%Inh,JNK1,20%
same,%Inh,JNK2,61%
same,%Inh,JNK3,8%
same,%Inh,KIT-autoinhibited,0%
same,%Inh,KIT,100%
same,%Inh,LATS1,100%
same,%Inh,LATS2,0%
same,%Inh,LCK,98.9%
same,%Inh,LIMK1,11%
same,%Inh,LIMK2,0%
same,%Inh,LKB1,14%
same,%Inh,LOK,99.7%
same,%Inh,LRRK2,11%
same,%Inh,LTK; [4],36%
same,%Inh,LYN,75%
same,%Inh,LZK,44%
same,%Inh,MAK,20%
Cl.c1ccc(Oc2ccc(Nc3ccnc4cc(-c5ccc(CN6CCNCC6)o5)ccc34)cc2)nc1 [GW567142],%Inh,[1],17%
same,%Inh,[2],100%
same,%Inh,[3],0%
same,%Inh,JNK1,0%
same,%Inh,JNK2,3%
same,%Inh,JNK3,0%
same,%Inh,KIT-autoinhibited,10%
same,%Inh,KIT,87%
same,%Inh,LATS1,0%
same,%Inh,LATS2,0%
same,%Inh,LCK,82%
same,%Inh,LIMK1,0%
same,%Inh,LIMK2,0%
same,%Inh,LKB1,0%
same,%Inh,LOK,54%
same,%Inh,LRRK2,4%
same,%Inh,LTK; [4],0%
same,%Inh,LYN,4%
same,%Inh,LZK,7%
same,%Inh,MAK,21%
COc1cccc(OC)c1C(=O)Nc1cccc(-c2nn3ccccc3c2-c2ccnc(Nc3cccc(F)c3)n2)c1 [GSK361065],%Inh,[1],4%
same,%Inh,[2],3%
same,%Inh,[3],0%
same,%Inh,JNK1,44%
same,%Inh,JNK2,0%
same,%Inh,JNK3,0%
same,%Inh,KIT-autoinhibited,11%
same,%Inh,KIT,90.9%
same,%Inh,LATS1,6%
same,%Inh,LATS2,10%
same,%Inh,LCK,24%
same,%Inh,LIMK1,31%
same,%Inh,LIMK2,15%
same,%Inh,LKB1,6%
same,%Inh,LOK,90%
same,%Inh,LRRK2,0%
same,%Inh,LTK; 1 µM,13%
same,%Inh,LYN,8%
same,%Inh,LZK,8%
same,%Inh,MAK,14%
Cl.Cl.NC[C@H](CC1CCCCC1)NC(=O)c1ccc(-c2ccnc3[nH]ccc23)s1 [GSK1581428],%Inh,[1],0%
same,%Inh,[2],97.2%
same,%Inh,[3],99.7%
same,%Inh,JNK1,18%
same,%Inh,JNK2,11%
same,%Inh,JNK3,8%
same,%Inh,KIT-autoinhibited,0%
same,%Inh,KIT,65%
same,%Inh,LATS1,89%
same,%Inh,LATS2,95.3%
same,%Inh,LCK,37%
same,%Inh,LIMK1,0%
same,%Inh,LIMK2,0%
same,%Inh,LKB1,50%
same,%Inh,LOK,31%
same,%Inh,LRRK2,49%
same,%Inh,LTK; [4],0%
same,%Inh,LYN,0%
same,%Inh,LZK,0%
same,%Inh,MAK,0%
O=C(NCC1CC1)c1ccc(-c2cc(C(=O)NC3CC3)ccc2F)cc1 [GW810445],%Inh,[1],0%
same,%Inh,[2],12%
same,%Inh,[3],0%
same,%Inh,JNK1,0%
same,%Inh,JNK2,0%
same,%Inh,JNK3,0%
same,%Inh,KIT-autoinhibited,0%
same,%Inh,KIT,0%
same,%Inh,LATS1,0%
same,%Inh,LATS2,0%
same,%Inh,LCK,0%
same,%Inh,LIMK1,0%
same,%Inh,LIMK2,0%
same,%Inh,LKB1,68%
same,%Inh,LOK,5%
same,%Inh,LRRK2,71%
same,%Inh,LTK; [4],28%
same,%Inh,LYN,0%
same,%Inh,LZK,0%
same,%Inh,MAK,0%
FC(F)(F)c1cc(Br)cc(Nc2nccc(-c3cnn4ncccc34)n2)c1 [GW810578],%Inh,[1],80%
same,%Inh,[2],0%
same,%Inh,[3],0%
same,%Inh,JNK1,0%
same,%Inh,JNK2,5%
same,%Inh,JNK3,1%
same,%Inh,KIT-autoinhibited,63%
same,%Inh,KIT,100%
same,%Inh,LATS1,0%
same,%Inh,LATS2,6%
same,%Inh,LCK,4%
same,%Inh,LIMK1,0%
same,%Inh,LIMK2,0%
same,%Inh,LKB1,14%
same,%Inh,LOK,25%
same,%Inh,LRRK2,58%
same,%Inh,LTK; [4],18%
same,%Inh,LYN,8%
same,%Inh,LZK,0%
same,%Inh,MAK,55%
COc1cc2nccc(Nc3ccc(Oc4ccccc4)cc3)c2cc1OC.Cl [GI261656],%Inh,[1],0%
same,%Inh,[2],100%
same,%Inh,[3],0%
same,%Inh,JNK1,4%
same,%Inh,JNK2,10%
same,%Inh,JNK3,0%
same,%Inh,KIT-autoinhibited,0%
same,%Inh,KIT,79%
same,%Inh,LATS1,0%
same,%Inh,LATS2,9%
same,%Inh,LCK,99.2%
same,%Inh,LIMK1,0%
same,%Inh,LIMK2,14%
same,%Inh,LKB1,13%
same,%Inh,LOK,0%
same,%Inh,LRRK2,0%
same,%Inh,LTK; [4],0%
same,%Inh,LYN,71%
same,%Inh,LZK,5%
same,%Inh,MAK,1%
O=C(Nc1cccc(C(F)(F)F)c1)c1cccc(Oc2ccc3nccn3n2)c1,%Inh,[1],10%
same,%Inh,[2],30%
same,%Inh,[3],8%
same,%Inh,JNK1,21%
same,%Inh,JNK2,0%
same,%Inh,JNK3,10%
same,%Inh,KIT-autoinhibited,44%
same,%Inh,KIT,99.9%
same,%Inh,LATS1,0%
same,%Inh,LATS2,0%
same,%Inh,LCK,63%
same,%Inh,LIMK1,0%
same,%Inh,LIMK2,8%
same,%Inh,LKB1,0%
same,%Inh,LOK,24%
same,%Inh,LRRK2,0%
same,%Inh,LTK; [4],45%
same,%Inh,LYN,37%
same,%Inh,LZK,20%
same,%Inh,MAK,0%
CN(c1cccc(CNc2nc(Nc3ccc4c(c3)CC(=O)N4)ncc2C(F)(F)F)c1)S(C)(=O)=O,%Inh,[1],79%
same,%Inh,[2],98.1%
same,%Inh,[3],100%
same,%Inh,JNK1,40%
same,%Inh,JNK2,31%
same,%Inh,JNK3,35%
same,%Inh,KIT-autoinhibited,31%
same,%Inh,KIT,57%
same,%Inh,LATS1,29%
same,%Inh,LATS2,24%
same,%Inh,LCK,42%
same,%Inh,LIMK1,0%
same,%Inh,LIMK2,0%
same,%Inh,LKB1,5%
same,%Inh,LOK,0%
same,%Inh,LRRK2,18%
same,%Inh,LTK; [4],60%
same,%Inh,LYN,18%
same,%Inh,LZK,0%
same,%Inh,MAK,0%
